Compound activity from PubChem.
A selection: hits, their analogues and other compounds. The true share with any hit is near 6.7%.
C diff growth: C. difficile growth inhibition. Clostridium difficile clinical isolate growth, OD600, 24 h; stronger effect = lower value. growth activity, negative = inhibition, % at 16 µg/mL (by protocol). 86,000 tested, 0.25% active. AID 1259249;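 active = mean growth activity at or below -80% and every replicate also at or below -80%; inconclusive = mean at or below -80% but some replicate above -80%; inactive = mean growth activity above -80%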;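 also: 0% = DMSO wells and -100% = levofloxacin 16 µg/mL wells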
Pf Dd2 inh: P. falciparum Dd2 growth inhibition; AID 1159554; 94,000 tested, 2.3% active; activity change, % at 10 µM; SYBR Green, 72 h; stronger effect = lower value; in the data active = activity change below about -80%; inconclusive = no clear call, values can overlap the other calls
T cruzi growth-1: T. cruzi proliferation inhibition; inhibition, % at 8.34 µM; 77,000 tested, 5.9% active; T. cruzi beta-gal in NIH3T3, GalScreen luminescence, 90 h;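 active = mean inhibition above about 93%, with at least 55% of replicates each passing it, limit read from the data, passing the limit was not always enough; inconclusive = only one of those two conditions holds; inactive = neither condition holds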
T cruzi growth-2: inhibitors of T. cruzi proliferation | inhibition, % at 8.35 µM | shares compounds with T cruzi growth-1 | 5,600 tested, 72% active | T. cruzi beta-gal in NIH3T3, GalScreen luminescence, 90 h;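 active = mean replicate inhibition above about 95% and at least 55% of replicates individually reaching it, limit read from the data; inconclusive = only one of the two criteria is met; inactive = neither criterion is met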
T cruzi growth-3: inhibitors of T. cruzi proliferation; shares compounds with T cruzi growth-1; T. cruzi beta-gal in NIH3T3, GalScreen luminescence, 90 h; inhibition, % at 2.09 µM; 5,600 tested, 21% active;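 active = mean inhibition above about 95%, with at least 55% of replicates also reaching it, limit read from the data; inconclusive = meets just one of the two conditions; inactive = meets neither condition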;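 also: plate controls were neutral control median for no effect and positive control median for full effect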
NIH3T3 tox: kills mouse NIH/3T3 fibroblasts. shares compounds with T cruzi growth-1. NIH/3T3 viability, CellTiter-Glo ATP luminescence, 90 h. cytotoxicity (signal decrease), % at 8.35 µM. 5,600 tested, 14% active;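 active = mean signal decrease across replicates above about 35% based on untreated-well scatter, with enough replicates individually passing, limit read from the data; inconclusive = no rule stated though some were filed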;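 also: 0% = median of neutral control wells and 100% = median of positive control wells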
NIH3T3 tox 2: NIH/3T3 (mouse) viability loss. shares compounds with T cruzi growth-1. NIH/3T3 viability, CellTiter-Glo ATP luminescence, 90 h. inhibition, % at 24.9 µM. 5,600 tested, 56% active. AID 651744;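 active = mean loss of cell viability signal at or above a set limit, and enough replicates individually reaching it; inconclusive = meets only the mean limit or only the replicate share; inactive = meets neither condition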;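 also: 0% = median of neutral control wells and 100% = median of positive control wells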
* marks the source's active call; other numbers are inactive results.

For CC=Cc1ccc2n(c1=O)C[C@@H]1[C@@H](CO)[C@H](C(=O)NCc3ccccn3)[C@H]2N1CC1CC1 (mixture of isomers) the results were C diff growth -3.7, Pf Dd2 inh 1.0 and T cruzi growth-1 60.5.
Cc1noc(C)c1NC(=O)NCC[C@H]1CC[C@H](NC(=O)Nc2cccc(Cl)c2)[C@@H](CO)O1 was read as Pf Dd2 inh -10.7 and T cruzi growth-1 1.9.
O=C(c1cccc(F)c1)N1CC(=O)N2[C@H](CO)[C@H](c3ccc(/C=C/c4ccccc4)cc3)[C@@H]2C1 was read as C diff growth 50.7 and Pf Dd2 inh -17.4.
COc1ccccc1NC(=O)N1CCCCN2[C@@H](CO)[C@@H](c3ccc(-c4ccc(C)cc4)cc3)[C@@H]2C1 was read as C diff growth 52.1, Pf Dd2 inh -62.4 and T cruzi growth-1 93.6.
Screening O=C(Nc1ccccc1F)N1CCCCN2[C@@H](CO)[C@@H](c3ccc(C#Cc4cccnc4)cc3)[C@@H]2C1 returned C diff growth 10.4, Pf Dd2 inh -76.1, T cruzi growth-1 106.7*, T cruzi growth-2 96.7*, T cruzi growth-3 94.2, NIH3T3 tox 15.6 and NIH3T3 tox 2 59.8*.
C[C@@H]1CCCCO[C@@H](CN(C)Cc2ccc(Cl)c(Cl)c2)[C@H](C)CN([C@H](C)CO)C(=O)c2cc(NC(=O)CCC(F)(F)F)ccc2O1 was read as C diff growth -12.2, Pf Dd2 inh -88.0*, T cruzi growth-1 inconclusive, T cruzi growth-2 91.6, T cruzi growth-3 104.1*, NIH3T3 tox -3.2 and NIH3T3 tox 2 102.5*.
`C[C@@H]1CN([C@H](C)CO)C(=O)c2cc(NC(=O)NC3CCCCC3)ccc2O[C@H]1CN(C)Cc1ccc(-c2ccccc2)cc1` gave C diff growth 30.4, Pf Dd2 inh 9.8, T cruzi growth-1 105.3*, T cruzi growth-2 103.6*, T cruzi growth-3 13.4, NIH3T3 tox 25.4 and NIH3T3 tox 2 17.0.
`Cc1cccc(-c2ccc([C@H]3[C@@H](CO)N4CCCCN(S(=O)(=O)c5cccc(C)c5)C[C@@H]34)cc2)c1` gave C diff growth 7.5, Pf Dd2 inh -43.3 and T cruzi growth-1 73.0.
`COc1ccccc1C#Cc1ccc2c(c1)O[C@@H](CN(C)Cc1ccccc1)[C@@H](C)CN([C@@H](C)CO)S2(=O)=O` gave C diff growth -1.1, Pf Dd2 inh -14.0, T cruzi growth-1 122.2*, T cruzi growth-2 103.9*, T cruzi growth-3 105.9*, NIH3T3 tox -18.7 and NIH3T3 tox 2 7.3.
Screening C[C@@H]1CN([C@@H](C)CO)C(=O)c2cc(NC(=O)NC3CCCCC3)ccc2O[C@@H](C)CCCCO[C@H]1CN(C)C(=O)Cc1ccccc1 returned C diff growth -3.1, Pf Dd2 inh -10.6 and T cruzi growth-1 2.3.
C[C@@H]1CN([C@@H](C)CO)S(=O)(=O)c2ccc(C#CC3CCCC3)cc2O[C@@H]1CN(C)Cc1cccnc1 was read as C diff growth 5.8, Pf Dd2 inh -65.0, T cruzi growth-1 102.8*, T cruzi growth-2 101.0*, T cruzi growth-3 inconclusive, NIH3T3 tox 60.0* and NIH3T3 tox 2 106.1*.
C[C@@H]1CN([C@@H](C)CO)C(=O)c2cc(C#CC3CCCCC3)cnc2O[C@@H]1CN(C)S(=O)(=O)c1cccc(F)c1 was read as C diff growth -6.0 and Pf Dd2 inh -4.6.
O=S(=O)(c1ccccc1)N1C[C@@H]2[C@H](c3ccccc31)[C@H](CO)N2Cc1ccc2c(c1)OCO2 was read as C diff growth 1.2, Pf Dd2 inh -31.9, T cruzi growth-1 110.5*, T cruzi growth-2 105.4*, T cruzi growth-3 61.2, NIH3T3 tox 24.0 and NIH3T3 tox 2 13.4.
For C[C@H]1CCCCO[C@H](CN(C)Cc2ccc3c(c2)OCO3)[C@@H](C)CN([C@@H](C)CO)C(=O)c2cc(NC(=O)Nc3ccccc3)ccc2O1 the results were C diff growth 10.8, Pf Dd2 inh -74.7 and T cruzi growth-1 80.8.
CO[C@H]1CN(C)C(=O)c2cc(NC(=O)c3ccccc3F)ccc2OC[C@@H](C)NC[C@@H]1C was read as Pf Dd2 inh 24.9 and T cruzi growth-1 23.9.
For C[C@@H]1CCCCO[C@H](CN(C)Cc2ccccc2)[C@@H](C)CN([C@@H](C)CO)C(=O)c2cc(NC(=O)CCC(F)(F)F)ccc2O1 the results were C diff growth 5.5, Pf Dd2 inh -13.9 and T cruzi growth-1 38.2.
COc1ccc(NC(=O)Nc2ccc3c(c2)C(=O)N([C@@H](C)CO)C[C@@H](C)[C@H](CN(C)Cc2ccc4c(c2)OCO4)OCCCC[C@H](C)O3)cc1 was read as C diff growth 4.2, Pf Dd2 inh -59.9 and T cruzi growth-1 75.8.
For N#C[C@@H]1[C@H](c2ccc(C#CC3CCCCC3)cc2)[C@@H](CO)N1C(=O)Nc1ccc(F)cc1 the results were C diff growth -11.6 and Pf Dd2 inh inconclusive.
COc1ccccc1C#Cc1ccc([C@@H]2[C@H]3CN(C(=O)C4CCC4)CCCCN3[C@H]2CO)cc1 was read as C diff growth 1.0, Pf Dd2 inh -19.3, T cruzi growth-1 97.5*, T cruzi growth-2 102.1*, T cruzi growth-3 93.8, NIH3T3 tox 56.0* and NIH3T3 tox 2 105.2*.
For O=C(C[C@@H]1C[C@@H]2c3cc(NC(=O)Nc4ccc(C(F)(F)F)cc4)ccc3O[C@@H]2[C@@H](CO)O1)NC1CCCCC1 the results were C diff growth 6.2 and Pf Dd2 inh -17.7.
C[C@H]1CCCCO[C@@H](CN(C)C(=O)C2CCCCC2)[C@@H](C)CN([C@@H](C)CO)C(=O)c2cc(NC(=O)Nc3ccc(C(F)(F)F)cc3)ccc2O1 was read as C diff growth 1.3, Pf Dd2 inh -88.6*, T cruzi growth-1 120.4*, T cruzi growth-2 95.7*, T cruzi growth-3 115.2*, NIH3T3 tox -13.0 and NIH3T3 tox 2 7.3.
`C[C@H]1CN([C@@H](C)CO)C(=O)Cc2cc(NC(=O)CCCCCC(=O)Nc3ccccc3N)ccc2O[C@@H]1CN(C)S(=O)(=O)c1cccs1` gave C diff growth 4.8, Pf Dd2 inh -61.3 and T cruzi growth-1 4.2.
`COc1ccc(CN(C)C[C@@H]2Oc3c(NS(C)(=O)=O)cccc3C(=O)N([C@@H](C)CO)C[C@@H]2C)cc1` gave C diff growth -1.1, Pf Dd2 inh -12.7 and T cruzi growth-1 -23.4.
Screening COc1ccc2c3c([nH]c2c1)[C@H](CO)N(Cc1ccccn1)CC31CN(C(C)=O)C1 returned C diff growth 0.9 and Pf Dd2 inh 11.6.
